{"source": "PubChem BioAssay (NCATS)", "key": {"[1]": {"test": "qHTS assay for small molecule activators of the nuclear factor-kappa B (NF-kB) signaling pathway (AID 651749; active means well fitted activation curve with a large enough effect in the signal ratio; the % refers to the signal ratio; further: % of control where 0% means no effect)", "settings": "NF-kB-bla ME-180 cells, beta-lactamase FRET ratio, 16 h; active compounds read high", "method_in_brief": "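Screening used 2,000 ME-180 reporter cells per well exposed to pinned compound (23 nL) or DMSO; after 16 hr at 37C, beta-lactamase expression under NF-kB control was assessed through FRET.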"}, "[2]": {"molecular_target": "Tumor necrosis factor (Homo sapiens) (UniProt P01375)", "sequence (P01375 whole entry, looked up)": "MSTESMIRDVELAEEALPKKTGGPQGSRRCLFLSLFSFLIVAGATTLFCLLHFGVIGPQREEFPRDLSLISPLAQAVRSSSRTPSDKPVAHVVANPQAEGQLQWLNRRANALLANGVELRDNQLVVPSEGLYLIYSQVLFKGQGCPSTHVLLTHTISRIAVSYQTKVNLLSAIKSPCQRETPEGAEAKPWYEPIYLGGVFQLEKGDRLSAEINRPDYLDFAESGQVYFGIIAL", "test": "qHTS assay to identify small molecules that stimulate Tumor Necrosis Factor-alpha (TNF-alpha) secretion (AID 651757; active means well fitted curve in the direction sought with a large enough effect in the signal ratio; the % refers to the signal ratio; further: 0% is about no effect)", "settings": "Human cells, HTRF 665/615 ratio; series mostly up to 92.2 µM", "method_in_brief": "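THP-1 cells (3000/well) exposed to compounds 17 hrs at 37 C. Secreted TNF-alpha detected by HTRF with cryptate- and XL665-labeled anti-TNF-alpha antibodies after 3 hr at room temperature.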"}, "[3]": {"test": "qHTS assay for environmental chemicals that activate the Aryl hydrocarbon Receptor (AhR) signaling pathway (AID 651777); further: nearly all actives have a fitted effect of over 15% in size; further: potency means the concentration at half of the fitted maximal effect; on activation: % of control where 0% means no effect", "settings": "1A2-DRE human hepatoma cells, luciferase, 24 h; activation: active compounds read high", "method_in_brief": "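Quantitative HTS in stably transfected human liver-derived cells whose luciferase gene sits downstream of the CYP1A2 promoter and dioxin response element. After 24 hr exposure at 37 C, One-Glo luminescence was measured.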"}, "[4]": {"molecular_target": "Peroxisome proliferator-activated receptor alpha (Homo sapiens) (UniProt Q07869)", "sequence (Q07869 whole entry, looked up)": "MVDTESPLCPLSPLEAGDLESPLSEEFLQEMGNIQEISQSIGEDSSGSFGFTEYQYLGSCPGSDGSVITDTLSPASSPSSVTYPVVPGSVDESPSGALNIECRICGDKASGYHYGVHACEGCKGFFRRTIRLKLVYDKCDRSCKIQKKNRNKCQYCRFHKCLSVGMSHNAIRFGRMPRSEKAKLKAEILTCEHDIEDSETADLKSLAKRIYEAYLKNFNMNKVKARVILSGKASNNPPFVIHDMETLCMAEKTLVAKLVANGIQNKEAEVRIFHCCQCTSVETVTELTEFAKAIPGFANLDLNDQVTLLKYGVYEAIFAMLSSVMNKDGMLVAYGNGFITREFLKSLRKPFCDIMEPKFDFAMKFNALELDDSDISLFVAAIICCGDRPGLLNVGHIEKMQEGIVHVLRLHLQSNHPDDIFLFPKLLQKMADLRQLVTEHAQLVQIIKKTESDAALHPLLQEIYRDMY", "test": "qHTS assay for small molecule agonists of the peroxisome proliferator-activated receptor alpha (PPARalpha) signaling pathway (AID 651778); further: potency means the concentration at half of the fitted maximal effect; on max response: % of control where 0% means no effect", "settings": "PathHunter PPARalpha complementation, chemiluminescence, 6 h; max response: active compounds read high", "method_in_brief": "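Cells plated at 2,000/well and held overnight at 37 C, 5% CO2, then compound added by pin tool for 6 hr; after PathHunter detection reagent and 60 min at room temperature, chemiluminescence from enzyme complementation was read.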"}, "[5]": {"test": "qHTS assay for small molecule agonists of the antioxidant response element (ARE) signaling pathway (AID 651741; active means well fitted activation curve with a large enough effect in the signal ratio; the % refers to the signal ratio; further: potency means the concentration at half of the fitted maximal effect; on activation: % of control where 0% means no effect)", "settings": "HepG2 ARE-bla reporter, beta-lactamase FRET ratio, 16 h; series mostly up to 96 µM", "method_in_brief": "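Compounds in DMSO are pinned onto HepG2 ARE-bla cells (2,000/well) that were preincubated 5 h; plates stay 16 h at 37 C, then beta-lactamase activity is detected with LiveBLAzer B/G substrate by fluorescence.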"}, "[6]": {"test": "qHTS assay for small molecule disruptors of the mitochondrial membrane potential - 1 hr assay (AID 651754; calls by dose curve; further: potency means the concentration at half of the fitted maximal effect; nearly all actives have a fitted effect of over 35% in size)", "settings": "series mostly up to 92.2 µM", "method_in_brief": "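HepG2 cells, attached overnight, were exposed to compound for 1 hr at 37C, then stained 30 min with a potentiometric dye. Ratio of red aggregate (590nm) to green monomer (535nm) fluorescence reports membrane potential; collapse shifts signal toward green.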"}, "[7]": {"test": "qHTS assay for small molecule disruptors of the mitochondrial membrane potential - 5 hr assay (AID 651755; calls by dose curve; further: potency means the concentration at half of the fitted maximal effect; nearly all actives have a fitted effect of over 40% in size)", "settings": "JC-1-type ratio dye; series mostly up to 92.2 µM", "method_in_brief": "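HepG2 cells, attached overnight at 37C, were exposed to compound or DMSO for 5 hr at 37C, 5% CO2. Mito-MPS dye was then added for 30 min, and fluorescence read at 490/535 nm (monomers) and 540/590 nm (aggregates).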"}, "[8]": {"test": "Cell Proliferation Assay against the TMD8 Cell Line (Caspase readout at 16 hrs) (AID 651712)", "settings": "TMD8 lymphoma cells, caspase activation luminescence; series mostly up to 46.1 µM", "method_in_brief": "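TMD8 cells (500/well) in phenol-red-free RPMI with glutamine, 5% FBS, were exposed to compounds for 16 h at 37 °C. Caspase 3/7 activation was read by Caspase-Glo luminescence; percent activity normalised to DMSO (0%) and 9.2 uM bortezomib final (100%).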"}, "[9]": {"test": "Cell Proliferation Assay against the TMD8 Cell Line (Caspase readout at 8 hrs) (AID 651713)", "settings": "TMD8 lymphoma cells, caspase activation luminescence; series mostly up to 46.1 µM", "method_in_brief": "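TMD8 cells in RPMI plus 5% FBS were treated with compound for 8 h at 37C. Caspase 3/7 activation was read by Caspase-Glo luminescence. Percent activity was scaled from DMSO (0%) to 9.2 uM bortezomib final (100%).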"}}, "note": "“And” between values parts separate entries of the source, which are not always exact repeats. Identical values can stand only once. Unmarked numbers belong to inactive results. Results filed as inconclusive are left out. The source made the active and inactive calls. Unless noted, the call rests on the fitted dose curve; in most records, active means well fitted curve in the direction sought with a large enough effect; inconclusive means small, poorly fitted or top-dose-only effect, or another doubt; inactive means no such curve, though single readings can be large; an effect the other way counts as inactive or inconclusive."}
{"smiles": "Cc1cn([C@H]2C[C@H](N=[N+]=[N-])[C@@H](CO)O2)c(=O)[nH]c1=O", "values": [{"measurement": "activation", "setting": "[1]", "value": "0.977% and -0.0662%"}, {"measurement": "outcome", "setting": "[2]", "value": "inactive"}, {"measurement": "activation", "setting": "[3]", "value": "-0.858% and 1.65%"}, {"measurement": "max response", "setting": "[4]", "value": "0.0124% and -0.27%"}]}
{"smiles": "Nc1c2c(nc3ccccc13)CCCC2", "values": [{"measurement": "activation", "setting": "[3]", "value": 11.6, "unit": "%"}, {"measurement": "max response", "setting": "[4]", "value": -6.35, "unit": "%"}]}
{"smiles": "O=c1[nH]cc(F)c(=O)[nH]1", "values": [{"measurement": "outcome", "setting": "[2]", "value": "inactive"}, {"measurement": "activation", "setting": "[3]", "value": -0.168, "unit": "%"}, {"measurement": "max response", "setting": "[4]", "value": -2.48, "unit": "%"}]}
{"smiles": "O=C(c1ccc(OCCN2CCCCC2)cc1)c1c(-c2ccc(O)cc2)sc2cc(O)ccc12", "values": [{"measurement": "activation", "setting": "[3]", "value": -4.31, "unit": "%"}, {"measurement": "max response", "setting": "[4]", "value": -6.34, "unit": "%"}]}
{"smiles": "Clc1ccc(C(c2ccccc2Cl)C(Cl)Cl)cc1", "note": "(stereo not drawn)", "values": [{"measurement": "Potency", "setting": "[5]", "value": "66.8 µM (active)"}, {"measurement": "activation", "setting": "[1]", "value": 2.3, "unit": "%"}, {"measurement": "Potency", "setting": "[6]", "value": "29.8 µM (active)"}, {"measurement": "Potency", "setting": "[7]", "value": "37.6 µM (active)"}, {"measurement": "outcome", "setting": "[2]", "value": "inactive"}, {"measurement": "activation", "setting": "[3]", "value": "2.12% and 0.378%"}, {"measurement": "max response", "setting": "[4]", "value": 18.7, "unit": "%"}]}
{"smiles": "O=C(CCCN1CCC(O)(c2ccc(Cl)cc2)CC1)c1ccc(F)cc1", "values": [{"measurement": "activation", "setting": "[3]", "value": -0.128, "unit": "%"}, {"measurement": "max response", "setting": "[4]", "value": -1.35, "unit": "%"}]}
{"smiles": "Cn1c(=O)c2[nH]cnc2n(C)c1=O", "values": [{"measurement": "Potency", "setting": "[5]", "value": "inactive"}, {"measurement": "activation", "setting": "[1]", "value": 0.41, "unit": "%"}, {"measurement": "outcome", "setting": "[2]", "value": "inactive"}, {"measurement": "activation", "setting": "[3]", "value": 3.65, "unit": "%"}, {"measurement": "max response", "setting": "[4]", "value": -1.61, "unit": "%"}]}
{"smiles": "Cn1ccc2cc3c(cc21)CCN3C(=O)Nc1cccnc1", "values": [{"measurement": "Potency", "setting": "[8]", "value": "inactive"}, {"measurement": "Potency", "setting": "[9]", "value": "inactive"}]}
{"smiles": "CC(C)(Oc1ccc(C2CC2(Cl)Cl)cc1)C(=O)O", "note": "(stereo not drawn)", "values": [{"measurement": "activation", "setting": "[1]", "value": 1.65, "unit": "%"}, {"measurement": "Potency", "setting": "[4]", "value": "14.1 µM (active)"}]}
{"smiles": "CN(Cc1cnc2nc(N)nc(N)c2n1)c1ccc(C(=O)N[C@@H](CCC(=O)O)C(=O)O)cc1", "values": [{"measurement": "Potency", "setting": "[5]", "value": "0.154 µM (active)"}, {"measurement": "max response", "setting": "[4]", "value": -3.74, "unit": "%"}]}
{"smiles": "O=C(Nc1ccc([N+](=O)[O-])cc1Cl)c1cc(Cl)ccc1O", "values": [{"measurement": "Potency", "setting": "[5]", "value": "3.06 µM (active)"}, {"measurement": "activation", "setting": "[1]", "value": -2.6, "unit": "%"}, {"measurement": "Potency", "setting": "[3]", "value": "1.41 µM (active)"}, {"measurement": "max response", "setting": "[4]", "value": -1.62, "unit": "%"}]}
{"smiles": "NS(=O)(=O)c1cc2c(cc1Cl)NCNS2(=O)=O", "values": [{"measurement": "Potency", "setting": "[5]", "value": "inactive"}, {"measurement": "outcome", "setting": "[2]", "value": "inactive"}, {"measurement": "activation", "setting": "[3]", "value": "0.0029% and 2.21%"}, {"measurement": "max response", "setting": "[4]", "value": "-0.533% and -1.17%"}]}
{"smiles": "Cn1cnc2c1c(=O)[nH]c(=O)n2C", "values": [{"measurement": "Potency", "setting": "[5]", "value": "inactive"}, {"measurement": "activation", "setting": "[1]", "value": -2.65, "unit": "%"}, {"measurement": "activation", "setting": "[3]", "value": 2.86, "unit": "%"}, {"measurement": "max response", "setting": "[4]", "value": -2.11, "unit": "%"}]}
